We go through 14 compounds from PubChem BioAssay (NCI).

SMILES strings stand for the structures. This is part of a sample that, as a whole, favours compounds with a hit. Of some 83,000 tested, about 20% had one in any assay.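 The test compound was applied at a single concentration to cells in 96-well plates for 48 hours, and percent growth was recorded.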 Values without a mark were called inactive. Activity calls are given as the source filed them. The calls were made as follows: active = growth percent below 10; inactive = the rest.

The subject of the test is NCI-H522 lung. Briefly: NCI-60 one-dose screen, 48 h (100 = growth as untreated, 0 = no growth, -100 = all killed). Conditions: 10 µM unless noted.
`COc1cc2c(c(OC)c1OC)C(=O)CC(c1cccc(NC(=O)[C@@H](N)CC(C)C)c1)O2` (some centres undefined): the growth was 90%.
The value for `CN1CCN(/C(=N\c2sc(-c3ccccc3)nc2-c2ccccc2)c2ccccc2)CC1` was 87.3%; that for `Cc1ccc(-c2nnc3ccc(N/N=C/c4ccccc4)nn23)cc1` was 105%; that for `COc1ccc(C(=O)/C=C/c2ccccc2Br)cc1S(N)(=O)=O` was -67% (active).
The same measure for `CC1=C(C(=O)OCc2ccccc2)C(c2c(O)cc(O)cc2O)n2c(nc3ccccc32)N1` (centres undefined): 1.19% (active).
For the compound `CCCCc1c(Nn2cnnn2)no[n+]1[O-]`, the growth was -21.9% (active).
The same measure for `CC(C)CSc1nc(NCCc2c[nH]c3ccccc23)c(C#N)c(-c2ccc(Cl)cc2)n1`: 68.7%; for `CN1CCc2c(sc3ncnc(N/N=C/c4ccc(Cl)cc4Cl)c23)C1`: -34.3% (active); for `N#Cc1c(-c2ccc(Br)cc2)nc2n[nH]c(-c3ccc(Br)cc3)c2c1-c1ccc(F)cc1`: 94.1%.
The same measure for `CC(=O)OC[C@@]1(C)C2CC[C@]3(C)C(CC=C4C5CC(C)(C)CC[C@]5(C(=O)Nc5ccc(F)cc5)CC[C@]43C)[C@@]2(C)C[C@@H](OC(C)=O)[C@@H]1OC(C)=O` (some centres undefined): 49.5%; for `NS(=O)(=O)c1ccc(N=Nc2c(O)n(CC(=O)Nc3ccccc3Cl)c3ccccc23)cc1`: 51.8%; for `CCCCNC(=S)Nc1ccc(OCc2nc3ccccc3[nH]2)cc1`: 36.2%.
Turning to `Cc1cc2nc3c4ccccc4n(CCCN(C)C)c3nc2cc1C`, the growth was -58.7% (active).
The value for `COc1cc2c(c(OC)c1OC)C(=O)CC(c1cccc(NC(=O)c3cc(NC(=O)[C@@H](N)CO)ccc3C)c1)O2` (some centres undefined) was 93%.
